Measured values taken from PubChem BioAssay (NCATS).
Inconclusive results are not listed. Unmarked numbers belong to inactive results. Calls of active or inactive are those of the source. The call rests on the fitted dose curve; in most records, active means well fitted inhibition curve with a large enough effect; inconclusive means small, poorly fitted or top-dose-only effect; inactive means flat fitted curve, though single readings scatter.

system: Zika virus NS2B-NS3 protease; experiment: Primary screen GU AMC qHTS for Zika virus inhibitors (AID 1347154); details: Zika NS2B-NS3 unlinked protease, AMC fluorogenic substrate; series mostly up to 54.1 µM; activity change, negative = inhibition: at the top concentration;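 further: 0% = no-inhibitor control and -100% = no-enzyme control; nearly all actives have a fitted effect of over 70% in size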
Method in brief: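 Fluorogenic AMC-substrate cleavage by noncovalent NS2B-NS3 protease complex (25 nM, pH 8.0 Tris buffer with Tween 20) followed for 15 minutes at room temperature (~20% conversion). Percent inhibition from ex340/em450 signal change, fitted by 4-parameter Hill equation.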

| Compound | activity change, negative = inhibition | Potency |
| --- | --- | --- |
| CCC[C@H](N[C@@H](C)C(=O)N1[C@H](C(=O)O)C[C@@H]2CCCC[C@@H]21)C(=O)OCC | -9.56% |  |
| O=C(O)C(=O)Nc1cccc(-c2nn[nH]n2)c1 | 0.257% |  |
| c1ccc2occc2c1 | 3.1% [at 104 µM] |  |
| COCCc1ccccn1 | 1.69% |  |
| CN=C(N)NC(=O)Nc1c(C)cccc1C | -6.62% |  |
| CCCOc1ccc2c(c1)CC[C@@H]1[C@@H]2CC[C@]2(C)C(OC)CC[C@@H]12 (some centres not stated) | 2.79% |  |
| COc1ccc(CCC(C)=O)cc1 | -1.73% |  |
| O=C(O)c1ccc(OCCN2CCCCC2)cc1 | 0.736% |  |
| C1N2CN3CN1CN(C2)C3 | -2.2% |  |
| CCS(=O)(=O)c1ccc(OC)c(C(=O)OC)c1 | 1.28% |  |
| CC(C)CCCC(C)NCCC(C)C (configuration not stated) | 0.862% |  |
| CC(C)(C)C(O)/C=C/c1ccc2c(c1)OCO2 (configuration not stated) | 0.119% |  |
| NCC(=O)O |  | inactive |
| CC(C)NCCCC1(C(N)=O)c2ccccc2-c2ccccc21 | -5.17% |  |
| CCCCCC(=O)O[C@]1(C(C)=O)CC[C@H]2[C@@H]3CCC4=CC(=O)CC[C@]4(C)[C@H]3CC[C@@]21C | -13.9% |  |
| CN1CC[C@H](c2c(O)cc(O)c3c(=O)cc(-c4ccccc4Cl)oc23)[C@H](O)C1 | 1.99% |  |
| Brc1ccccc1-c1ccccc1 | -1.5% [at 104 µM] |  |
